Measurements taken from PubChem BioAssay (NCATS).
Inconclusive results are not listed. Activity calls are given as the source filed them. The call rests on the fitted dose curve; in most records, active means well fitted cell-killing curve with a large enough effect; inconclusive means small, poorly fitted or top-dose-only effect; inactive means flat fitted curve, though single readings scatter.

Assay: qHTS of pediatric cancer cell lines to identify multiple opportunities for drug repurposing: Confirmatory screen for BT-12 cells (AID 1347112);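 further: viability read after 48 h of compound exposure; nearly all actives have a fitted effect of over 55% in size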
Conditions: BT-12 rhabdoid tumor cells, viability; series mostly up to 45.9 µM
Excerpt: Drug repurposing or repositioning has been offered as a strategy for drug development in oncology programs. This approach has special potential for childhood cancers and other rare or orphan diseases, where the expected return on new drug development has been a disincentive to pharmaceuticals.
In this project we exploit the poly-pharmacology of drugs to discover new indications via phenotypic screening of a panel of 19 well-characterized cell lines derived from solid tumors seen in children and adolescents. The goal is to identify approved drugs with previously unrecognized anticancer properties that has the potential to reveal new mechanisms and biological processes involved in carcinogenesis or drug resistance. We employed a titration-based paradigm (quantitative high-throughput screening or qHTS), where all compounds were tested at multiple concentrations for their effect on cell viability. Concentration-response curves (CRCs) were derived directly from the primary screen, and both potency and efficacy values were used to identify compounds with robust bioactivity profiles. We screened the NIH Chemical Genomics Center (NCGC) Pharmaceutical Collection (NPC) and Mechanism Interrogation Plate (MIPE) small molecule collections of approved and investigational compounds against these cell lines; and measured metabolically active cells after 48 hours of compound treatment as a proxy for cell viability.
Assay Submitter: Nathalia J. Martinez, National Center for Advancing Translational Sciences, National Institutes of Health, Rockville, MD, USA; email: natalia.martinez@nih.gov
[1] Shen, M et al. Quantitative high-throughput phenotypic screening of pediatric cancer cell lines identifies multiple opportunities for drug repurposing. Oncotarget 2017 Dec 19;9(4):4758-4772. PMID 29435139.
The cells were obtained from University of North Carolina (UNC), Pediatric Preclinical Testing Program (PPT), and Coriell Institute (CI).
qHTS cell viability assay:
Cells were assayed in growth media at a density of 500-1,000 cells/well. Five microliters of cells were dispensed into 1,536-well, white, solid-bottom, TC-treated plates (Greiner Bio One) using a multidrop dispenser and incubated at 37 degrees C, 5% CO2, under a humidified atmosphere for 5 hours. Twenty-three nanoliters of compounds and controls (neutral control DMSO or positive control bortezomib at final concentration of 2.3 µM) were subsequently transferred by Kalypsys pintool. For primary screens, the MIPE collection was tested at 11-point dilutions (final concentrations range from 0.78 nM to 46 µM) and the NPC collection at 8-point dilutions (final concentrations range from 0.59 nM to 46 µM). Compounds tested in follow-up screens were assayed at 11-point dilutions. Cells were incubated for 48 hours, followed by addition of 3 µL of CellTiter-Glo (Promega). After a 15 min incubation at room temperature, samples were analyzed for luminescence intensity using a ViewLux High-throughput CCD imager equipped with clear filters.
Potency means the concentration at half of the fitted maximal effect.

Compound | Potency
NC(=O)NO | inactive
O=C(Nc1ccc([N+](=O)[O-])cc1Cl)c1cc(Cl)ccc1O | 3.23 µM (active)
COc1cc2c(c(OC)c1OC)-c1ccc(OC)c(=O)cc1[C@@H](NC(C)=O)CC2 | 0.0631 µM (active)
CC#C[C@]1(O)CC[C@H]2[C@@H]3CCC4=CC(=O)CCC4=C3[C@@H](c3ccc(N(C)C)cc3)C[C@@]21C | inactive
NC12CC3CC(CC(C3)C1)C2 | inactive
CC(C)NCC(O)c1ccc(O)c(O)c1 (stereo unspecified) | 4.14 µM (active)
CN1CCN(CCCN2c3ccccc3Sc3ccc(Cl)cc32)CC1 | 16.5 µM (active)
CCC1(c2ccccc2)C(=O)NCNC1=O | inactive
O=C1c2c(O)ccc(O)c2C(=O)c2c(NCCNCCO)ccc(NCCNCCO)c21 | 1.85 µM (active)
Clc1ccc(C(c2ccccc2Cl)C(Cl)Cl)cc1 (stereo unspecified) | inactive
CS(=O)(=O)CCNCc1ccc(-c2ccc3ncnc(Nc4ccc(OCc5cccc(F)c5)c(Cl)c4)c3c2)o1 | 13.1 µM (active)
COC(=O)Nc1nc2ccc(C(=O)c3cccs3)cc2[nH]1 | 0.522 µM (active)
CCCCc1oc2ccccc2c1C(=O)c1cc(I)c(OCCN(CC)CC)c(I)c1 | 79.4 µM (active)
CS(=O)(=O)Nc1ccc([N+](=O)[O-])cc1Oc1ccccc1 | inactive
CC[C@@]1(O)C(=O)OCc2c1cc1n(c2=O)Cc2cc3c(CN(C)C)c(O)ccc3nc2-1 | 3.69 µM (active)
CC(C)Cc1ccc(C(C)C(=O)O)cc1 (stereo unspecified) | inactive
